Assay results: PubChem BioAssay AID488815 (Broad Institute, 2010)
Results with a measured potency or affinity are listed apart. Inconclusive results are not listed. Calls of active or inactive are those of the source. No rule for the calls is given here.

The compounds below were run against CAAX prenyl protease 1 (Saccharomyces cerevisiae (strain ATCC 204508 / S288c)) (UniProt P47154) (assay: yeast CAAX protease Ste24 inhibition – biochemical, S. cerevisiae, plate reader, cherry-pick, dose response (AID 488815)). Settings: series mostly up to 10 µM.
Sequence of CAAX prenyl protease 1 (Saccharomyces cerevisiae (strain ATCC 204508 / S288c)) (P47154 whole entry, looked up): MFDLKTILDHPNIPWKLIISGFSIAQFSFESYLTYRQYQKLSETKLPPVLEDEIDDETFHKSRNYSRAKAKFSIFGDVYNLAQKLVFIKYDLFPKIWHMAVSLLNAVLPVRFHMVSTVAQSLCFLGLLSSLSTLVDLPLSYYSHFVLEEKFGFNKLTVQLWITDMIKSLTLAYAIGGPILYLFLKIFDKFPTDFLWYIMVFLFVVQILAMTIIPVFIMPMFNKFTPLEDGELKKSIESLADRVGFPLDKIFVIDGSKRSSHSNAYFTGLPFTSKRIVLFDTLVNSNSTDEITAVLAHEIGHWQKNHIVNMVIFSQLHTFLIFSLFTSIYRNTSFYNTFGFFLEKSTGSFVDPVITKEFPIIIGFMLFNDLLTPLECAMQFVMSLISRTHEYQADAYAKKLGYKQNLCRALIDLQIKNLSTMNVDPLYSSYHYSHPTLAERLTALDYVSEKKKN

outcome, inactive:
CCOC(=O)c1c(NC(=O)COc2ccccc2F)sc2c1CC(C)(C)NC2(C)C
Cc1nc2c(C)cccn2c(=O)c1NC(=O)COc1ccccc1
CC1CCN(C(=O)c2cc3nc(-c4ccccc4)cc(-c4ccccc4)n3n2)CC1
CCn1cc(/C=C(\NC(=O)c2ccccc2)C(=O)N2CCOCC2)c2ccccc21
O=C1CCCC(O)=C1N=Nc1ccc2ncsc2c1
Cc1cc(C(=O)N/N=C/c2c3ccccc3cc3ccccc23)n[nH]1
CC(C)N1CCN(Cc2ccc(OCc3ccccc3)cc2)CC1CCO (stereo not given)
COc1ccc(C2CC(c3ccccc3)=NN2C(=O)c2ccc(Cl)c([N+](=O)[O-])c2)cc1 (stereo not given)
CCCCCCCCNC(C)C(O)c1ccc(SC(C)C)cc1 (stereo not given)
COc1cccc(-c2csc(N3CCN(C(=O)NC45CC6CC(CC(C6)C4)C5)CC3)n2)c1
CCn1c(COc2cccc(C)c2)nnc1SCC(=O)NC1CCCC1
O=S(=O)(c1ccccc1)c1nc(-c2ccco2)oc1N1CCCCC1
COc1cccc2sc3ccc(C#CC4(O)CCCCC4)cc3c(=O)c12
Cc1nc(N2CCCCC2)c2c(C)c(C(=O)Nc3ccccc3C(F)(F)F)sc2n1
O=C(Nc1ccc(N2CCOCC2)c(Cl)c1)c1cc2ccccc2o1
Cc1nc(N2CCOCC2)c2c(C)c(C(=O)Nc3ccc(C(F)(F)F)cc3)sc2n1
Cc1ccc(C2(COC(=O)C(C)C)CO2)c(OC(=O)C(C)C)c1 (stereo not given)
O=C1C(Cc2c[nH]c3ccccc23)NC(=S)N1Cc1ccccc1 (stereo not given)
COc1ccc(Cl)cc1Nc1nc(C)nc2c1oc1ccccc12
Cc1ccc(C(=O)c2c3ccccc3[n+]([O-])n2CCO)cc1
CCCOc1ccccc1C(=O)NCCCC(=O)O
COc1cccc(C2CC(c3ccc(Br)cc3)=NN2C(=O)c2ccncc2)c1OC (stereo not given)
Cc1ccccc1OC(C)C(=O)N1CCC(Cc2ccccc2)CC1 (stereo not given)
CC(C)NCC(O)COCCOc1ccc(Br)cc1 (stereo not given)
O=C(C1CCC(=O)N(C2CC2)C1)N1CCN(c2ccccc2Cl)CC1 (stereo not given)
Cc1ccc(OCCN2C(=O)C(=O)c3cc(C)ccc32)cc1
COc1ccc(S(=O)(=O)N(CC(=O)N2CCCC2)Cc2ccccc2)cc1
O=C(Nc1ccc(F)cc1)Oc1ccccc1N1CCOCC1
CC(C)(C)OC(=O)N1CCC(c2cc(=O)n3[nH]cc(C(=O)Nc4ccc(F)c(Cl)c4)c3n2)CC1
O=C(Nc1ncccn1)c1ccc([N+](=O)[O-])cc1
COC(C[C@@H](O)C[C@H](O)[C@H](C)OCc1ccccc1)OC
NC(=NCCCCCCN=C(N)/N=C(\N)Nc1ccc(Cl)cc1)/N=C(\N)Nc1ccc(Cl)cc1
O=C(CN(C1CCCCC1)C1CCCCC1)N1CCc2ccccc2C1
CN1c2ccc(C=O)c3c(C=O)ccc(c23)N(C)C1(C)C
Cn1c(CN2CCOCC2)c(C#N)c2ccccc21
Cc1cccc(NS(=O)(=O)c2ccc(C)c(C(=O)OCC(=O)Nc3cc(C)on3)c2)c1
COc1ccc(OCC(=O)NS(=O)(=O)c2ccc(Cl)cc2)cc1
Cc1cc(Cl)c2oc(C(=O)N3CCN(C(=O)c4ccco4)CC3)c(C)c2c1
CCCCn1c(=O)[nH]c(=O)c2c1nc(-c1ccc(OC)c(Br)c1)n2CC(C)C
CCN(CC)c1ccc(C(=O)c2ccccc2C(=O)O)c(O)c1
